This note sets out measurements from PubChem BioAssay (EPA / NIEHS).

For assay [1], the target named is Thyroid hormone receptor alpha (Rattus norvegicus) + Thyroid hormone receptor beta (Rattus norvegicus) (UniProt P18113+P63059). Nature of the assay: TOX21_TR_LUC_GH3_Antagonist_Followup: Tox21 GH3 Thyroid Hormone Receptor Antagonism Luciferase Follow-Up Assay (AID 2283942). Put shortly:
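Loss of T3-driven (1.0 nM final) reporter activity in GH3 cells was read by ONE-Glo luminescence after 24 h incubation at 37C; 15-point compound series spanned 92 uM to 5nM final, 1,500 cells/well.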

Assay [2] in a line: TOX21_TRB_BLA_Antagonist_Followup_viability: Viability Assessment in the Tox21 Thyroid Hormone Receptor beta Antagonism Beta-lactamase (BLA) Follow-Up Assay (AID 2283961). The essentials: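 TRβ-bla HEK293T (human TRβ LBD fused to GAL4 DBD), 3,000 cells/well, 2% charcoal-stripped FBS, phenol red-free medium; 18 h compound exposure, 37C; CellTiter-Glo 30 min RT; luminescence, loss-of-signal readout.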

Assay [3] can be described thus: TOX21_TR_RXR_BLA_Antagonist_Followup_viability: Viability Assessment in the Tox21 Thyroid Hormone Receptor beta Retinoid X Receptor alpha (RXRa) Antagonism Beta-lactamase (BLA) Follow-Up Assay (AID 2283979). The essentials: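 Follow-up compounds (11 concentrations, triplicate) were incubated 16 h at 37C/5% CO2 with HEK293T RXRa-bla cells seeded at 2,500/well in charcoal-stripped-serum medium. ATP content by CellTiter-Glo luminescence gave viability; curves fitted in both directions against DMSO.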

Assay [4] in a line: TOX21_PR_BLA_Followup_Agonist_viability: Viability Assessment in the Tox21 HEK293 Progesterone Receptor (PR) Agonism Beta-lactamase Follow-Up Assay (AID 2283935).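 Note: signal loss means lower viability so actives are cytotoxic.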 The essentials: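 Run multiplexed with the beta-lactamase FRET read, this endpoint measures ATP by CellTiter-Glo luminescence (30 min, room temperature). PR-UAS-bla HEK293T cells received compound 6 hr after plating and were then incubated 16 hr at 37C in 2% stripped serum.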

Assay [5] concerns the target PGR (gene 5241) (UniProt P06401). Nature of the assay: TOX21_PR_LUC_Followup_Antagonist: Tox21 HEK293 Progesterone Receptor (PR) Antagonism Luciferase Follow-Up Assay (AID 2283938).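 Note: curve fitted upward as signal gain over DMSO baseline despite antagonist label.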 The essentials:
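Cells are grown 5 days in charcoal-stripped-FBS assay medium, plated, left 5 h, then dosed with compound and incubated 16 h. ONE-Glo reagent is added and luminescence read after 30 min.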

For the next assay, the target named is THRA (gene 7067) (UniProt P10827). Nature of the assay: TOX21_TRA_COA_Antagonist_Followup_ratio: Tox21 Thyroid Hormone Receptor alpha Antagonism through Coactivator Recruitment Follow-Up Assay, Ratio (AID 2283953). The essentials: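 GST-TRα LBD 2.5 nM, BSA 0.10%, + cpd; then FITC-SRC-2 peptide 200 nM + Tb-anti-GST Ab 2 nM. TR-FRET ratio 520/495 nm. Norm: DMSO = 0%, T3 = 100%.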
THRA (gene 7067), sequence (P10827 whole entry, looked up, the tested form may be a part): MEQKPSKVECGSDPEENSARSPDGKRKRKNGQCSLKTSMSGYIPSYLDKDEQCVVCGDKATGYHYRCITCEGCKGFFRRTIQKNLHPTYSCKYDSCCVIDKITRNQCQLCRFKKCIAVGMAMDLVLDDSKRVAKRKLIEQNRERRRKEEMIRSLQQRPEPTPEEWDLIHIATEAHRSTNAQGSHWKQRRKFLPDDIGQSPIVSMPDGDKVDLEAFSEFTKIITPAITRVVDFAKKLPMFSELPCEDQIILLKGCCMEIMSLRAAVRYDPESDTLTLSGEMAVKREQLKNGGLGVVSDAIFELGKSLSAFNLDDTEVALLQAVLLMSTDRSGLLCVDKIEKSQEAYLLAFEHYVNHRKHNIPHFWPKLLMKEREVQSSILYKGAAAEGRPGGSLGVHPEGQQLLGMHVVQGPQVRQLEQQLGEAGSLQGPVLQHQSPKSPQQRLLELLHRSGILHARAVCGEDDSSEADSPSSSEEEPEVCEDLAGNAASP

The next assay addresses THRB (gene 7068) (UniProt P10828). As to the kind of experiment: TOX21_TRB_COA_Antagonist_Followup_ratio: Tox21 Thyroid Hormone Receptor beta Antagonism through Coactivator Recruitment Follow-Up Assay, Ratio (AID 2283967). The essentials: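 Coactivator recruitment to the GST-tagged TRb ligand-binding domain (5.0 nM) was read as the 520/495 nm TR-FRET ratio, using 200 nM fluorescein SRC-2 peptide and 2 nM terbium anti-GST. Scaled between DMSO and T3 wells; loss of signal fitted.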

Assay [6] has as its target Retinoic acid receptor RXR-alpha (Homo sapiens) (UniProt P19793). As to the kind of experiment: TOX21_TR_RXR_BLA_Antagonist_Followup_ratio: Tox21 Thyroid Hormone Receptor beta Retinoid X Receptor alpha (RXRa) Antagonism Beta-lactamase (BLA) Follow-Up Assay, Ratio (AID 2283972). Put shortly:
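HEK293T RXRa-bla, 2% charcoal-stripped FBS medium, 16 h compound exposure at 37C, qHTS 11 conc x3. CCF4 FRET ratio ch2/ch1 (460:530), DMSO = baseline, loss-of-signal fit.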

For assay [7], the target named is PGR (gene 5241) (UniProt P06401). As to the kind of experiment: TOX21_PR_BLA_Followup_Antagonist_ratio: Tox21 HEK293 Progesterone Receptor (PR) Antagonism Beta-lactamase Follow-Up Assay, Ratio (AID 2283934).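 Note: PR-UAS-bla HEK293T cells stimulated with 1 nM R5020 agonist for 16 hr.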 The essentials: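 Readout is the blue/green (ch2/ch1) substrate cleavage ratio after 2 hours at room temperature, following 16 hr co-treatment of PR-bla HEK293T cells with compound and 1nM promegestone. Multiplexed CellTiter-Glo viability flags cytotoxicity; DMSO baseline.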
PGR (gene 5241), sequence (P06401 whole entry, looked up): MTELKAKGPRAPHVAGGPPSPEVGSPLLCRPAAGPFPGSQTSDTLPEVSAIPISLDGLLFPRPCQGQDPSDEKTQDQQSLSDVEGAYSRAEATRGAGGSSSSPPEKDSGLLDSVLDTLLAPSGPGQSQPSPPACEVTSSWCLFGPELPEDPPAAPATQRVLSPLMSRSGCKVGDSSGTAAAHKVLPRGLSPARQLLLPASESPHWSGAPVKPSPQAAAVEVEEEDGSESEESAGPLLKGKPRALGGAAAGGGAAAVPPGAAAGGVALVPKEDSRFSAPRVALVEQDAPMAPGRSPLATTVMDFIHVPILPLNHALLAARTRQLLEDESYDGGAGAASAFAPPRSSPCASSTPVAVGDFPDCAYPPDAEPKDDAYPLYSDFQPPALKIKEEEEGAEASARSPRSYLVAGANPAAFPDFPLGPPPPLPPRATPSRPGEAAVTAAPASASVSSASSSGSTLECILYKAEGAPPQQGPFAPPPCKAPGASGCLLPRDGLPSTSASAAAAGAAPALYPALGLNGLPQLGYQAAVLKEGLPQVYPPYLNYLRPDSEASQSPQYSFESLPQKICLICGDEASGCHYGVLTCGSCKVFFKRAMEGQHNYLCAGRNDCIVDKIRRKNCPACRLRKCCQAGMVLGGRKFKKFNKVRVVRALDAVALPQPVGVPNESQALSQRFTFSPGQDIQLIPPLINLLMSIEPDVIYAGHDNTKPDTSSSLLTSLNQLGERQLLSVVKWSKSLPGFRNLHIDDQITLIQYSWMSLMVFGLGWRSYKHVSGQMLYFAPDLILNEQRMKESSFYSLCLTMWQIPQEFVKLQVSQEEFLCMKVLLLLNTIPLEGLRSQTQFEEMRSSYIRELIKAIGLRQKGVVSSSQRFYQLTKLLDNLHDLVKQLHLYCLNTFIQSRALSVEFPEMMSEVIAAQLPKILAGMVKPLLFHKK

A short description of assay [8]: TOX21_PR_BLA_Followup_Antagonist_viability: Viability Assessment in the Tox21 HEK293 Progesterone Receptor (PR) Antagonism Beta-lactamase Follow-Up Assay (AID 2283936).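 Note: cells exposed to compound with R5020 agonist for 16 h; hits lower the luminescence signal meaning cytotoxicity.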 The essentials: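 PR-UAS-bla HEK293T cells in medium with 2% charcoal-stripped FBS were treated with compounds plus R5020 for 16 hr at 37C. After the beta-lactamase read, CellTiter-Glo was added to the same wells and luminescence read after 30 min at room temperature.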

The nature of assay [9]: TOX21_PR_LUC_Followup_Antagonist_viability: Viability Assessment in the Tox21 HEK293 Progesterone Receptor (PR) Antagonism Luciferase Follow-Up Assay (AID 2283940). Put shortly: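 Viability counter-readout: cellular ATP measured by luciferase luminescence after 16 h compound exposure at 37C of HEK293-PR-A-luc cells, which had been cultured in charcoal-stripped serum and seeded 5 h beforehand.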

Assay [10] can be described thus: TOX21_PR_LUC_Followup_Agonist_viability: Viability Assessment in the Tox21 HEK293 Progesterone Receptor (PR) Agonism Luciferase Follow-Up Assay (AID 2283941).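 Note: loss of signal means cytotoxicity so actives lower viability.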 Put shortly:
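Cytotoxicity counter-readout in the PR-A luciferase reporter line HEK293, with 16 h compound exposure at 37C after cells were cultured in charcoal-stripped serum. Cellular ATP quantified by CellTiter-Glo luminescence.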

Assay [11] has as its target PGR (gene 5241) (UniProt P06401). As to the kind of experiment: TOX21_PR_BLA_Followup_Agonist_ratio: Tox21 HEK293 Progesterone Receptor (PR) Agonism Beta-lactamase Follow-Up Assay, Ratio (AID 2283933). The essentials:
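Beta-lactamase reporter readout: ratio of cleaved (ch2) to uncleaved (ch1) substrate after 2 h room-temperature loading, following 16 h compound exposure at 37C. Cells were PR-UAS-bla HEK293T in 2% charcoal-stripped FBS medium. Viability was multiplexed by CellTiter-Glo.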

For assay [12] the target is unchanged. Nature of the assay: TOX21_PR_LUC_Followup_Agonist: Tox21 HEK293 Progesterone Receptor (PR) Agonism Luciferase Follow-Up Assay (AID 2283937; active = hit-call score of the fitted dose curve at least 0.9, where 1 is the maximum; inactive = score below 0.9). Put shortly:
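Agonism scored as luciferase induction over DMSO, read by ONE-Glo after 30 min at RT. Compounds were incubated 16 h at 37C on HEK293-PR-A-luc cells (3,000/well, pre-plated 5 h) previously grown 5 days in charcoal-stripped serum.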

Broadly, the AC50 is the midpoint of the concentration-response curve, whichever way the signal moves.

Inconclusive results are not listed. Activity calls are given as the source filed them. Rule for the calls, unless noted: active = hit-call score of the fitted dose curve at least 0.9, where 1 is the maximum; inconclusive = response in the unintended direction; inactive = score below 0.9.

THRB (gene 7068), sequence (P10828 whole entry, looked up, the tested form may be a part): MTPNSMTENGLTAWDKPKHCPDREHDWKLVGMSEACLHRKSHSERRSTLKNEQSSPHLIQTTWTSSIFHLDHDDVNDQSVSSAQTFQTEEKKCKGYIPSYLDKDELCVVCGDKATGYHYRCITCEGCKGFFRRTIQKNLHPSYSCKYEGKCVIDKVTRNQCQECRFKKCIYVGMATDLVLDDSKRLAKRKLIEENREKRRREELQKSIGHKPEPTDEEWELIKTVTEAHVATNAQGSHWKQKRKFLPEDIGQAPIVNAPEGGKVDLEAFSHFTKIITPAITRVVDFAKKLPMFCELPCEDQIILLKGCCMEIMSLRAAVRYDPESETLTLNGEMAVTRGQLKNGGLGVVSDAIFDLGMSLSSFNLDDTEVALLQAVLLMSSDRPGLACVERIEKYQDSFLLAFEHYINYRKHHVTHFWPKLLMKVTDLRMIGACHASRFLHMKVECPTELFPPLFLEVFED
Retinoic acid receptor RXR-alpha (Homo sapiens), sequence (P19793 whole entry, looked up): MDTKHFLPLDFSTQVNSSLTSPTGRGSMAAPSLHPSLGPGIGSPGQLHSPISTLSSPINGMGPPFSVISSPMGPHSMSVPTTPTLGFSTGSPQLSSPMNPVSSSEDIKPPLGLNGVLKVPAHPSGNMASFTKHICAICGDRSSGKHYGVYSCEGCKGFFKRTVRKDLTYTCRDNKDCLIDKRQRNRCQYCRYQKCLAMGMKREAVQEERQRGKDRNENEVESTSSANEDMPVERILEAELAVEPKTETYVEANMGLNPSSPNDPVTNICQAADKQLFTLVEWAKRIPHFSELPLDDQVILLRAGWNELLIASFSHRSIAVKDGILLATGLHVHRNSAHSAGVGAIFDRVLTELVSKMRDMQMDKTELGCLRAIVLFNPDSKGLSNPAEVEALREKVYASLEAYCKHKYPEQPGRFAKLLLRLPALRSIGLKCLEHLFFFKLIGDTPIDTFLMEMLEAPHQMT

For `O=c1[nH]c(=O)n([C@H]2C[C@H](O)[C@@H](CO)O2)cc1C(F)(F)F`, the result in [1], in assay [2] and in assay [3] was inactive.

In the case of `CCCC(=O)O[C@]1(C(=O)CO)CC[C@H]2[C@@H]3CCC4=CC(=O)CC[C@]4(C)[C@H]3[C@@H](O)C[C@@]21C`, the molecule was classed as inactive (in assay [4]; in the assay with PGR (gene 5241) [5]).

As to `CC(=O)O[C@@]12CO[C@@H]1C[C@H](O)[C@@]1(C)C(=O)[C@H](O)C3=C(C)[C@@H](OC(=O)[C@H](O)[C@@H](NC(=O)OC(C)(C)C)c4ccccc4)C[C@@](O)([C@@H](OC(=O)c4ccccc4)[C@H]21)C3(C)C`, the result (in assay [1]; with THRA (gene 7067); in the assay with THRB (gene 7068); in assay [6]; in assay [3]) was inactive.

`C[C@@H]1C[C@H]2[C@@H]3C[C@H](F)C4=CC(=O)C=C[C@]4(C)[C@@]3(F)[C@@H](O)C[C@]2(C)[C@@]1(O)C(=O)CO`: the outcome (with PGR (gene 5241) [7]; in [4]; in [8]; in assay [9]; in assay [10]) was inactive.

Consider `C#C[C@]1(O)CC[C@H]2[C@@H]3CCC4=C(CCC(=O)C4)[C@H]3CC[C@@]21C`, for which the result (in [1]; with THRA (gene 7067); in assay [2]; with THRB (gene 7068); in [3]) was inactive.

With `Clc1ccc2c(c1)Nc1ccccc1S2`, the outcome (in the assay with PGR (gene 5241) [11]; in [4]; in assay [8]; in the assay with PGR (gene 5241) [12]) was inactive. For the same molecule, the AC50 with PGR (gene 5241) [7] was 19.4 µM (active); with PGR (gene 5241) [5] it was 28.9 µM (active).
